Only some compounds are listed: those with a hit (about 3.5% of all), similar ones and a draw of the others.
MITF primary: MITF inhibitors, primary screen, biochemical, AlphaScreen, human. Microphthalmia-associated transcription factor (Homo sapiens), O75030. AlphaScreen MITF homodimerization, bead proximity signal. inhibition, % at 2.6 µM. 0.91% of 650,000 active; in the data active means inhibition above about 50%;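 further: 0% = vehicle wells with protein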
GPR151 activ: activators of human GPR151, primary screen, cell-based, PathHunter beta-arrestin, luminescence; G-protein coupled receptor 151 (Homo sapiens), Q8TDV0; PathHunter beta-arrestin GPR151 cells; activation, % at 11.2 µM; 1% of 650,000 active; in the data active means activation above about 4.9%;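 further: 0% = median of compound wells and 100% = cells with positive control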
Target sequence (Q8TDV0 whole entry, looked up): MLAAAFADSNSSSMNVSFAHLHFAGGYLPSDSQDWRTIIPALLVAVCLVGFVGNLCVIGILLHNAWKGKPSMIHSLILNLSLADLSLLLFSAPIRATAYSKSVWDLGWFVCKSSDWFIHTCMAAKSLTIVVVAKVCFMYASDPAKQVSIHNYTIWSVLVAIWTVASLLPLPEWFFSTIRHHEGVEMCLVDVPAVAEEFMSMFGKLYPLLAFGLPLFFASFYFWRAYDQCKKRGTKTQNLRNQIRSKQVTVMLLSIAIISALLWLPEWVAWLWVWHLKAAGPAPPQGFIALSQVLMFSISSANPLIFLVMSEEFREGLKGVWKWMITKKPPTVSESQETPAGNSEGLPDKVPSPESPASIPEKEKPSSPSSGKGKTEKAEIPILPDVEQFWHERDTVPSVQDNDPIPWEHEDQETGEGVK
TEAD-YAP inh: TEAD-YAP interaction inhibition, primary screen, TEAD-YAP interaction inhibitor project, luminescence, HEK-TIYL cells | TEAD-Gal4/YAP UAS-luciferase luminescence | inhibition, % at 9.12 µM | 1.4% of 640,000 active; in the data active means inhibition above about 32%;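 further: 0% = median of test compound wells and 100% = reference inhibitor wells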
FBW7 activator: FBW7 E3 ligase activators, primary screen, biochemical, AlphaScreen, human. 0.13% of 650,000 active. F-box/WD repeat-containing protein 7 (Homo sapiens), Q969H0. AlphaScreen FBW7–phospho-cyclin E peptide binding, activator screen. AID 1259310, 2017. normalized activity (activation), % at 26.1 µM; in the data active means normalized activity above about 1.9%;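 further: purified mutant Fbw7 with reduced substrate affinity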
GPR151 confirm: GPR151 activators, triplicate retest, confirmation, cell-based, PathHunter beta-arrestin, luminescence. GPR151 PathHunter beta-arrestin cells, 90 min; % of EA-reagent control over plate median. 6,700 tested, under 10 active. shares compounds with GPR151 activ. activation, % at 11.2 µM;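 active means mean percent activation across replicates above the confirmation screen cutoff of 4.91%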
GPR119 counter: GPR119 activators in beta-arrestin cells, counter-screen for GPR151 activator project, cell-based, PathHunter beta-arrestin, luminescence, triplicate; shares compounds with GPR151 activ; 0.3% of 6,700 active; activation, % at 11.2 µM; 90 min; 0 = compound-well median, 100 = enzyme-acceptor control;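 active means mean percent activation in the counterscreen above 29.09%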;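 further: counterscreen on off-target GPR119 to flag nonselective hits from the GPR151 activator screen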
Starred values were filed as active, the others as inactive; ! = not confirmed by another sample.

Screening O=C1NC(=O)N(Cc2ccco2)C(=O)/C1=C\c1cn(Cc2ccccc2)c2ccccc12 returned MITF primary 28, GPR151 activ 0, TEAD-YAP inh 0 and FBW7 activator 0.
O=C1CC(c2cnc[nH]2)C2(CCCCC2)O1 (stereo not drawn) was read as MITF primary 2, GPR151 activ 7.9*, TEAD-YAP inh -6, FBW7 activator 0, GPR151 confirm -1 and GPR119 counter -5.
For O=[N+]([O-])c1cccc(CN2CCN(c3ccccc3)CC2)c1 the results were MITF primary 36, GPR151 activ 0, TEAD-YAP inh 4 and FBW7 activator 0.
Screening CC[n+]1c(/C=C/C=C2\N(C)c3ccccc3C2(C)C)n(-c2ccccc2)c2cc(Cl)ccc21 returned MITF primary -24, GPR151 activ 8.3*, TEAD-YAP inh 90*, FBW7 activator 0, GPR151 confirm 3 and GPR119 counter 20.
CCN1CC2(COC)CC[C@H](O)C34C5C[C@@H]6C(OC)C[C@@](O)(C5[C@H]6OC(C)=O)[C@@H](CC23)[C@@H]14 (stereo partly drawn) was read as MITF primary -1, GPR151 activ 5.4*, TEAD-YAP inh 3, FBW7 activator 0, GPR151 confirm 0 and GPR119 counter 8.
Screening CCN1CCN(Cc2cc(Br)cc(OC)c2O)CC1 returned MITF primary 31, GPR151 activ 6.6*, TEAD-YAP inh -2, FBW7 activator 0, GPR151 confirm 0 and GPR119 counter -1.
For CCOc1ccccc1N1CCN(Cc2cccnc2)CC1 the results were MITF primary 40, GPR151 activ 5.5*, TEAD-YAP inh 5, FBW7 activator 0, GPR151 confirm 0 and GPR119 counter 11.
For CCOC(c1ccc(Cl)cc1)P(=O)(OCC)OCC (stereo not drawn) the results were MITF primary -2, GPR151 activ 0, TEAD-YAP inh -4 and FBW7 activator 0.
O=[N+]([O-])N=C1NCN(C2CCN(Cc3ccccc3)CC2)CN1 was read as MITF primary -3, GPR151 activ 5.5*, TEAD-YAP inh -10, FBW7 activator 0, GPR151 confirm 1 and GPR119 counter 1.
For COc1ccc(O)c(CN2CCN(Cc3ccccc3Br)CC2)c1 the results were MITF primary 50, GPR151 activ 0, TEAD-YAP inh -12 and FBW7 activator 0.
Screening Cc1ccc(-c2ccc(NCc3ccc(Cl)nc3)nc2)cc1 returned MITF primary 3, GPR151 activ 0, TEAD-YAP inh -2 and FBW7 activator 0.
C[C@@H]1O[C@H](C[N+](C)(C)C)C[C@H]1O was read as MITF primary -1, GPR151 activ 5.9*!, TEAD-YAP inh 5, FBW7 activator 0, GPR151 confirm 0 and GPR119 counter 6.
For COc1ccc(C(=O)C2CCCN(C)C2)c(OC)c1 (stereo not drawn) the results were MITF primary 35, GPR151 activ 5.0*, TEAD-YAP inh 3, FBW7 activator 0, GPR151 confirm 0 and GPR119 counter -10.
CC(C)C(=O)Nc1ccc(S(=O)(=O)N2CC3CC(C2)c2cccc(=O)n2C3)cc1 (stereo not drawn) was read as MITF primary 8, GPR151 activ 13*, TEAD-YAP inh 2, FBW7 activator 0, GPR151 confirm 0 and GPR119 counter 9.
`CCCCCCOc1ccc(CN2CCN(CCO)CC2)cc1` gave MITF primary 6, GPR151 activ 5.9*, TEAD-YAP inh -44, FBW7 activator 0, GPR151 confirm 1 and GPR119 counter 9.
Screening CCOC(=O)c1c(C)n(Cc2ccccc2)c2c1cc(O)c1[nH]cnc12 returned MITF primary 3, GPR151 activ 0, TEAD-YAP inh -1 and FBW7 activator 0.
`C[C@H](N)[C@H](O)c1ccc(O)c(O)c1` gave MITF primary 84*, GPR151 activ 5.7*!, TEAD-YAP inh -2, FBW7 activator 0, GPR151 confirm 1 and GPR119 counter 5.
For CCC1CN(C)CCC1(O)c1ccccc1 (stereo not drawn) the results were MITF primary 10, GPR151 activ 1, TEAD-YAP inh 9 and FBW7 activator 0.
Screening COc1ccc(CN2CCN(CCO)CC2)c(OC)c1 returned MITF primary 5, GPR151 activ 0, TEAD-YAP inh 10 and FBW7 activator 1.
`O=C(O)CCn1cc(C=C2C(=O)NC(=O)NC2=O)c(-c2ccc(Br)cc2)n1` gave MITF primary 1, GPR151 activ 5.4*, TEAD-YAP inh 15, FBW7 activator 0, GPR151 confirm 3 and GPR119 counter -3.
For CC1=NCCc2c1[nH]c1cc(O)ccc21 the results were MITF primary -3, GPR151 activ 5.0*!, TEAD-YAP inh 6, FBW7 activator 0, GPR151 confirm 3 and GPR119 counter 1.
For O=[N+]([O-])c1ccc(NCCc2c[nH]c3ccccc23)c2ccncc12 the results were MITF primary 8, GPR151 activ 1, TEAD-YAP inh 5 and FBW7 activator 0.
For O=[N+]([O-])c1ccc([As](=O)(O)O)cc1 the results were MITF primary -9, GPR151 activ -2, TEAD-YAP inh 2 and FBW7 activator 0.
Screening C[N+]1(C)[C@@H]2CC[C@H]1CC(OC(=O)C(CO)c1ccccc1)C2 (stereo partly drawn) returned MITF primary 18, GPR151 activ -4 and FBW7 activator 0.
O=C(O)c1cc(I)c([N+](=O)[O-])cc1[N+](=O)[O-] was read as MITF primary 15, GPR151 activ -1, TEAD-YAP inh 11 and FBW7 activator 0.
Cc1c(C(=O)c2ccc3ccccc3c2)c2cccc3c2n1[C@H](CN1CCOCC1)CO3 was read as MITF primary 10, GPR151 activ 5.4*, FBW7 activator 1, GPR151 confirm 1 and GPR119 counter -9.
Fc1ccccc1CN1CCN(Cc2ccc(Cl)cc2)CC1 was read as MITF primary 50, GPR151 activ 1, TEAD-YAP inh 2 and FBW7 activator 0.
COc1ccc(CN2CCN(c3ccc(F)cc3)CC2)c(OC)c1 was read as MITF primary 23, GPR151 activ -1, TEAD-YAP inh 1 and FBW7 activator 0.
